# ST2 inh: blocks human ST2 binding to IL-33 | AlphaLISA ST2-Fc/biotin-IL-33 interaction, 1 h | inhibition, % for hits at 17 µM | hit rate 2.3% among 78,000 | AID 1259354; in the data active = inhibition above about 30%
# Target sequence (Q01638 whole entry, looked up): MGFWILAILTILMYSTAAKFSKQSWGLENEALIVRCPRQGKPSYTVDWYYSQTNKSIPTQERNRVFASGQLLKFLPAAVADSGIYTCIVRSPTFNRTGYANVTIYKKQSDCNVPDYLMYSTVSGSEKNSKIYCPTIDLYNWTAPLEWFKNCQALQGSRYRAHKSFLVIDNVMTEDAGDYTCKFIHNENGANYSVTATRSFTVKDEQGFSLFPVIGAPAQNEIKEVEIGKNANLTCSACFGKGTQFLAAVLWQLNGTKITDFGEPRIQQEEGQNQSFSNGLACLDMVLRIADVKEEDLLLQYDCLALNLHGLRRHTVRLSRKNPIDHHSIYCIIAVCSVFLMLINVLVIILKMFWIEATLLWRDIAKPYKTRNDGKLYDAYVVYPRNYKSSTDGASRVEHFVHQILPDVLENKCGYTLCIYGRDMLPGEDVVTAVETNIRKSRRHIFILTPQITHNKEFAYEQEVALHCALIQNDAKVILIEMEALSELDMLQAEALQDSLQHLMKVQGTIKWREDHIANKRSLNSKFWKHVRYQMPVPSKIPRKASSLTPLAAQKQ
# * = called active by the depositor; i = inactive; ! = not active in a repeat. The sample as a whole holds a higher share of hits than the screen did.
SMILES,ST2 inh
CCOc1ccccc1NC(=O)c1cc2cc3ccc(OC)cc3nc2o1,i
O=C(CN1CCN(Cc2ccc(Cl)cc2)S1(=O)=O)Nc1ccccc1,i
CCCNC(=O)C1(O)c2cc(Br)ccc2NC(=O)N1c1ccccc1 (configuration not stated),i
CC1CCc2c(sc(NC(=O)c3sc4ccccc4c3Cl)c2C(N)=O)C1 (configuration not stated),i
O=C(CCCN1C(=O)S/C(=C\C=C\c2ccccc2)C1=O)Nc1ccc(C(=O)O)cc1,32%*
COc1cc(/C=C2/C(=O)NN(c3ccc(Cl)cc3)C2=O)cc([N+](=O)[O-])c1O,i
O=C(Nc1ccccc1-c1ccccc1NC(=O)c1ccccc1Cl)c1ccccc1Cl,i
COc1ccccc1OCC(=O)Nc1sc2c(c1C(N)=O)CCCC2,i
CC(=O)c1ccc(OC(=O)N2CCCCC2)cc1,i
CCCCC1(C)OC(=O)C(=Cc2ccc(OC)c(I)c2)C(=O)O1 (configuration not stated),i
O=C1Nc2ccc(Br)cc2C(O)(C(=O)NC2CC2)N1c1ccccc1 (configuration not stated),i
CN(Cc1ccccc1)Cc1cnc(S(C)(=O)=O)n1Cc1ccccc1F,i
CN1CCN(C(=O)c2cccc([N+](=O)[O-])c2)CC1,i
COc1cc(OC)c(OC)cc1/C=C1\N=C(c2ccc(OC)c([N+](=O)[O-])c2)OC1=O,i
Cc1ccc(-c2cc(N)ccn2)c2cccnc12,i
COCc1cc(C)nc(SCC(=O)c2ccc(C)cc2C)c1C#N,i
COc1ccc(S(=O)(=O)Nc2ccc(-c3csc(C)n3)cc2)cc1,i
CC1(C)CC(N2C(=O)OC(C)([C@H]3CC4C=CC3C4)C2(C)O)CC(C)(C)N1 (some centres not stated),98%*
O=C1c2ccccc2NC(c2cccc(F)c2)N1c1ccc(Cl)cc1 (configuration not stated),i
CCOc1ccc(S(=O)(=O)N=C2C=C(Nc3cccc(C)c3)C(=O)c3ccccc32)cc1,90%*
O=[N+]([O-])c1cc2c(cc1C=Nc1ccc3oc(-c4cccc(F)c4)nc3c1)OCO2,i
CCc1cccc(CC)c1NC(=O)CCCC(=O)O,i
CCOC(=O)Oc1c(Cl)cc2oc(=O)sc2c1Br,32%*
O=C(O)C1=CC(=C(c2ccc(O)c(C(=O)O)c2)c2ccc(O)c(C(=O)O)c2)C=CC1=O,89%*
COc1cc(Br)c(/C=C2\C(=O)N(c3ccccc3)N=C2C)cc1OC,i
SMILES,ST2 inh
COc1ccccc1OCCCOc1ccc(/C=C2/C(=N)N3C=CSC3=NC2=O)cc1OC,34%*
CC(=O)N(CN1C(=O)c2ccccc2C1=O)c1cccc(C)c1,i
Cc1ccc(NC(=O)N2Cc3[nH]cnc3C[C@H]2c2nc(-c3ccc4ccccc4c3)no2)cc1,i
Cc1ccc(OCCn2c(=O)oc3ccccc32)cc1,i
CCN(Cc1ccc(C(=O)Nc2ccnn2C)cc1)Cc1noc(C)n1,i
Cc1ccc2cc(CN3CCN(CCn4cncn4)CC3)c(=O)[nH]c2c1,i
O=C1C2C(C(=O)N1c1ccccc1F)[C@H]1C=C[C@@H]2CC1 (some centres not stated),i
CCOc1ccc(-c2nc3cc(N=Cc4cc([N+](=O)[O-])ccc4O)ccc3o2)cc1,i
COc1ccc([N+](=O)[O-])cc1NC(=O)COc1ccc(C)cc1Br,i
Cc1ccccc1NS(=O)(=O)c1ccc(NS(=O)(=O)c2ccc(F)cc2)cc1,i
Cc1[nH]c2ccccc2c1C(=O)CCC(=O)O,i
O=C(O)c1cccnc1SC1CC(=O)N(c2ccc(N3CCOCC3)cc2)C1=O (configuration not stated),i
CN1CCN(Cc2cc(O)ccc2[N+](=O)[O-])CC1,i
COc1cc(C2C(C#N)=C(N)Oc3n[nH]c(-c4ccccc4)c32)ccc1O (configuration not stated),i
Cc1cc(O)cc(Oc2cc(C)c(CC(O)C(C)(C)O)c(O)c2)c1 (configuration not stated),i
COc1ccccc1NS(=O)(=O)c1ccc(Cl)cc1,i
CCOc1ncccc1C(=O)N1CCC(=O)N(CC2CC2)C(C(C)C)C1 (configuration not stated),i
O=[N+]([O-])c1cc(CN2CCOCC2)ccc1O,i
O=C(Nc1ccccc1F)c1ccccc1,i
O=S(=O)(c1ccc(Br)cc1)N1CCSC1c1ccccc1Cl (configuration not stated),i
Clc1ccc(-c2nc(NCc3cccnc3)c3ccccc3n2)c(Cl)c1,i
Cc1cc(NC(=O)c2cnc3sccn3c2=O)no1,i
CC(=O)NC(=Nc1nc(C)cc(C)n1)Nc1ccc(Cl)c(Cl)c1,i
COc1cc(C2CC(c3ccccc3O)=NN2)ccc1O (configuration not stated),32%*
Cc1nc2ccc(N(C)C)cc2s1,33%*
SMILES,ST2 inh
COc1cc2c(cc1OC)C(C(=O)NCCC1=CCCCC1)C(c1cccs1)N(C)C2=O (configuration not stated),i
Cc1ccc(NC(=O)COc2c(C)ccc(C)c2C)c([N+](=O)[O-])c1,33%*
O=C(O)c1cc([N+](=O)[O-])c(C(=O)O)cc1Oc1ccc(Cl)cc1,i
CCOCCCNC(=O)c1cc2cc3cc(OC)ccc3nc2o1,i
O=C1S/C(=C\c2ccccc2Cl)C(=O)N1c1ccc(O)cc1,38%*
CNC(=O)N1C(=O)C(=O)c2ccccc21,i
CCn1cc(C(=O)N2CCN(C)CC2)c2cc(OC)c(OC)cc2c1=O,i
CC1(C)CC(=O)C2=C(C1)Nc1nc(SCc3ccccc3Cl)nn1C2c1cccnc1 (configuration not stated),31%*!
Clc1cccc(CN2CCOCC2)c1Cl,i
Cc1c(O)ccc2c(=O)c(Oc3ccccc3)coc12,i
CC(C)(C)c1ccc(C(=O)Nc2sc3c(c2C(N)=O)CCCC3)cc1,i
O=c1oc2ccccc2cc1-c1nc(-c2cccs2)cs1,51%*
Cc1ccn2c(=O)cc(COc3cccc(NC(=O)C(C)(C)C)c3)nc2c1,i
O=C(Cn1nc(-c2ccccc2)ccc1=O)NCCCN1CCC(Cc2ccccc2)CC1,53%*
OCc1cccc(-n2ccnc2-c2ccc(Cl)cc2F)c1,i
COc1ccc(OC)c(-c2cc(Cl)c3c(c2)CC(CNC(=O)C(C)n2nc(C)cc2C)O3)c1 (configuration not stated),i
Fc1ccccc1N1CCN(Cc2ccco2)CC1,i
COc1ccc(C2C3=C(CCCC3=O)NC3=C2C(=O)c2ccccc23)cc1 (configuration not stated),i
CCc1ccc(CN2CCC(CNC(=O)c3ccc[nH]c3=O)C2)nc1 (configuration not stated),i
O=C1C2C3CCC(C3)C2C(=O)N1c1ccccc1Cl (configuration not stated),i
COCCn1cc(C(=O)N2CCCCC2)c2c3ccccc3n(C)c2c1=O,i

# Bioassay records: PubChem, Paczesny and Yang Labs, IUPUI and University of Michigan
